The values that follow come from PubChem BioAssay AID602283 (Johns Hopkins Ion Channel Center, 2012).

In all, about 1,100 compounds went through this assay and about 940 (85%) were called active.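 The calls were made as follows: active = inhibition exceeding 3 SD of buffer-only control wells (cut at about 26% in these data); inactive = the rest.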 So high a share suggests a set chosen from earlier hits. Only a sample is shown.

For orientation: inhibition means the change of the read-out against control, counted positive when it falls.

The assay in a line: carbachol calcium response changes in non-induced cells, primary screen, counter-screen for RGS4 activator project, cell-based, HEK293 M3R, non-induced RGS4, Fluo-4 calcium (AID 602283).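 Also: percent drop in integrated peak-minus-baseline over baseline Fluo4 ratio after carbachol.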 Conditions: HEK293 M3R non-induced RGS4, Fluo4 calcium flux; at 10 µM; active compounds read high; after carbachol challenge at its EC90. On the technique in general: The purpose of a counterscreen is to sort out artefacts and off-target activity.
Turning to `C=CC12CN(C)[C@@H]3C4CO[C@H](C[C@H]41)[C@]1(C(=O)Nc4ccccc41)[C@@H]32` (some centres not stated), the inhibition is 83.8% (active).

For `CC(C)Oc1cccc(C(=O)C2CCCN(C3CCOCC3)C2)c1` (configuration not stated), the inhibition is 83.8% (active).
